According to PubChem BioAssay AID651551 (Sanford-Burnham Center for Chemical Genomics, 2012):

target: PEG-3 (UniProt Q6IN02); test: GAPDH versus PEG-3 reporter suppression – cell-based, luminescence, counter-screen for PEG-3 promoter inhibitor project, SAR follow-up (AID 651551); settings: HeLa PEG-Prom / GAPDH luciferase reporter, 6 or 24 h, run 1, 6 h; at 99 µM (top of the series)

Which inhibition % (higher = more inhibition) does the source give for `COc1ccc(-n2nc(C(=O)NCC(=O)Nc3cccc(OC)c3)c3ccccc3c2=O)cc1` here?
Its inhibition % (higher = more inhibition) is -7.42%.

Which inhibition % (higher = more inhibition) does the source give for `CCn1nc(C(=O)Nc2nc(-c3ccccn3)cs2)c2ccccc2c1=O` here?
The inhibition % (higher = more inhibition) was 26.9%.

With `O=C(Nc1nc(-c2ccccc2)cs1)c1nn(-c2ccccc2)c(=O)c2ccccc12` as the compound, how does the inhibition % (higher = more inhibition) read?
Its inhibition % (higher = more inhibition) is -1.45%.

`Cc1nc(NC(=O)c2ccccc2)sc1-c1csc(Nc2cccc(Cl)c2C)n1` was tested. Which inhibition % (higher = more inhibition) did it give?
The inhibition % (higher = more inhibition) was 37.4%.

For `COc1ccc(-n2nc(C(=O)NCC(=O)Nc3ccc(OC)c(OC)c3)c3ccccc3c2=O)cc1`, which inhibition % (higher = more inhibition) is on record?
The inhibition % (higher = more inhibition) was 23.9%.

Which inhibition % (higher = more inhibition) does the source give for `Cc1nc(NC(=O)c2ccccc2)sc1-c1csc(Nc2ccccc2Cl)n1` here?
Its inhibition % (higher = more inhibition) is -1.45%.

How did the inhibition % (higher = more inhibition) turn out when `Cc1cc(NC(=O)c2cccc(C)c2C)n(-c2nc3ccccc3[nH]2)n1` was run?
The inhibition % (higher = more inhibition) was 20.4%.

For `Cc1cc(NC(=O)c2ccccc2)n(-c2nc3ccccc3[nH]2)n1`, which inhibition % (higher = more inhibition) is on record?
Its inhibition % (higher = more inhibition) is 14.9%.

For `CCCn1nc(C(=O)Nc2nc3ccccc3s2)c2ccccc2c1=O`, which inhibition % (higher = more inhibition) is on record?
The inhibition % (higher = more inhibition) was 38.9%.

How did the inhibition % (higher = more inhibition) turn out when `CCn1cc(C(=O)NCc2ccco2)c(=O)c2cc(S(=O)(=O)N3CCCC3)ccc21` was run?
Its inhibition % (higher = more inhibition) is 19.5%.

`CCCn1nc(C(=O)Nc2nc(-c3ccccn3)cs2)c2ccccc2c1=O` was tested. Which inhibition % (higher = more inhibition) did it give?
Its inhibition % (higher = more inhibition) is 25.9%.

How did the inhibition % (higher = more inhibition) turn out when `COCCCNC(=O)c1ccc(Cn2c(=O)c3ccccc3n(Cc3ccccc3C#N)c2=O)cc1` was run?
The inhibition % (higher = more inhibition) was 43.4%.

How did the inhibition % (higher = more inhibition) turn out when `Cc1cc(NC(=O)c2ccccc2)n(-c2nc3ccccc3n2C)n1` was run?
The inhibition % (higher = more inhibition) was 48.1%.

Which inhibition % (higher = more inhibition) does the source give for `O=C(Nc1nc2ccccc2s1)c1nn(-c2ccccc2)c(=O)c2ccccc12` here?
Its inhibition % (higher = more inhibition) is -4.43%.

How did the inhibition % (higher = more inhibition) turn out when `O=C(Nc1nccs1)c1nn(-c2ccccc2)c(=O)c2ccccc12` was run?
The inhibition % (higher = more inhibition) was 37.4%.

`COc1ccc(-n2nc(C(=O)NCC(=O)Nc3cc(OC)c(OC)c(OC)c3)c3ccccc3c2=O)cc1OC` was tested. Which inhibition % (higher = more inhibition) did it give?
Its inhibition % (higher = more inhibition) is 6.02%.

For `Cc1cc(NC(=O)c2ccccc2C)n(-c2nc3ccccc3[nH]2)n1`, which inhibition % (higher = more inhibition) is on record?
Its inhibition % (higher = more inhibition) is 32.8%.

Which inhibition % (higher = more inhibition) does the source give for `Cc1nc(NC(=O)c2ccccc2)sc1-c1csc(Nc2ccccc2)n1` here?
Its inhibition % (higher = more inhibition) is 23.9%.

For `COc1ccc(Cl)cc1Nc1nc(-c2sc(NC(=O)c3ccccc3)nc2C)cs1`, which inhibition % (higher = more inhibition) is on record?
The inhibition % (higher = more inhibition) was 49.3%.

With `COc1ccccc1Nc1nc(-c2sc(NC(=O)c3ccco3)nc2C)cs1` as the compound, how does the inhibition % (higher = more inhibition) read?
The inhibition % (higher = more inhibition) was 12%.

`CCCn1nc(C(=O)Nc2nc(-c3ccncc3)cs2)c2ccccc2c1=O` was tested. Which inhibition % (higher = more inhibition) did it give?
Its inhibition % (higher = more inhibition) is 19.5%.

With `Cc1ccc(Cl)cc1Nc1nc(-c2sc(NC(=O)c3ccco3)nc2C)cs1` as the compound, how does the inhibition % (higher = more inhibition) read?
The inhibition % (higher = more inhibition) was 57.5%.

How did the inhibition % (higher = more inhibition) turn out when `Cc1cc(NC(=O)c2ccccc2C(F)(F)F)n(-c2nc3ccccc3[nH]2)n1` was run?
The inhibition % (higher = more inhibition) was 92.7%.
